Here are results for eight compounds from PubChem BioAssay (NCI).

This is part of a sample that, as a whole, favours compounds with a hit. Of some 83,000 tested, about 20% had one in any assay.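 In brief: 96-well plates, 48 h treatment, single concentration, percent growth endpoint.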 Unmarked numbers belong to inactive results. Activity calls are given as the source filed them. The calls were made as follows: active = growth percent below 10; inactive = the rest.

Among the test systems are DU-145 prostate; K-562 leukemia; MALME-3M melanoma; MDA-MB-231 breast; RXF 393 renal; SF-268 CNS; SF-295 CNS; SF-539 CNS; UACC-257 melanoma; M14 melanoma; HCT-15 colon; HT29 colon; SNB-75 CNS; SNB-19 CNS; U251 CNS; PC-3 prostate; SK-MEL-5 melanoma; UACC-62 melanoma; LOX IMVI melanoma; SK-MEL-28 melanoma.
Holding throughout (test): NCI-60 one-dose screen, 48 h (100 = growth as untreated, 0 = no growth, -100 = all killed)
What all share (details): 10 µM unless noted

`Cc1cc(/C=C\c2ccc3ccccc3[n+]2C)c(O)c2ncccc12`: the growth in the assay with DU-145 prostate was 26.2%; with K-562 leukemia, 8.28% (active); in the assay with MALME-3M melanoma, -4.74% (active); in the assay with MDA-MB-231 breast it was 4.71% (active); in the assay with RXF 393 renal, -20.3% (active); in the assay with SF-268 CNS, 14.1%. Further, the growth is 0.202% (active) in the assay on SF-295 CNS; -36.9% (active) in the assay on SF-539 CNS; 16.4% in the assay with UACC-257 melanoma; -51.6% (active) in the assay on M14 melanoma; 27.9% in the assay with HCT-15 colon; 25.7% with HT29 colon. The growth was 37.8% in the assay on SNB-75 CNS; 11.9% in the assay with SNB-19 CNS; 9.3% (active) in the assay on U251 CNS; 34.1% in the assay with PC-3 prostate; 6.19% (active) in the assay on SK-MEL-5 melanoma; -26.5% (active) with UACC-62 melanoma. The growth was -27.2% (active) with LOX IMVI melanoma and 25.7% in the assay on SK-MEL-28 melanoma.
Consider `O=C(O)CN1C(=O)CCC1=O`, for which the growth with DU-145 prostate is 109%; in the assay with K-562 leukemia, 111%; in the assay on MALME-3M melanoma, 104%; in the assay on MDA-MB-231 breast, 90.7%; in the assay with RXF 393 renal, 111%; in the assay on SF-268 CNS, 99.8%. Besides, the growth in the assay with SF-295 CNS was 99.1%; with SF-539 CNS, 99%; with UACC-257 melanoma, 104%; in the assay with M14 melanoma it was 111%; in the assay with HCT-15 colon it was 103%; in the assay on HT29 colon it was 90.6%. Also, the growth with SNB-75 CNS was 95.3%; with SNB-19 CNS it was 108%; in the assay with U251 CNS, 105%; with PC-3 prostate, 108%; in the assay on SK-MEL-5 melanoma it was 103%; with UACC-62 melanoma, 108%. The growth in the assay on LOX IMVI melanoma was 102%; in the assay on SK-MEL-28 melanoma, 107%.
`C#Cc1cccc(NC(=O)c2ccc(NC(=O)CCl)cc2)c1`: the growth with DU-145 prostate was 42.4% [8.25 µM]; with K-562 leukemia, 7.87% [8.25 µM] (active); in the assay with MALME-3M melanoma it was -83.5% [8.25 µM] (active); in the assay with MDA-MB-231 breast, -22.8% [8.25 µM] (active); with RXF 393 renal it was 47.9% [8.25 µM]; with SF-268 CNS it was -8.76% [8.25 µM] (active). The growth was 75.4% [8.25 µM] in the assay with SF-295 CNS; -94.7% [8.25 µM] (active) in the assay with SF-539 CNS; 43.3% [8.25 µM] in the assay on UACC-257 melanoma; -60.6% [8.25 µM] (active) in the assay with M14 melanoma; -57% [8.25 µM] (active) with HCT-15 colon; 34.5% [8.25 µM] in the assay with HT29 colon. For the same compound, the growth in the assay on SNB-75 CNS was 32.2% [8.25 µM]; with SNB-19 CNS, 8.27% [8.25 µM] (active); with U251 CNS, -90.1% [8.25 µM] (active); with PC-3 prostate, -46.6% [8.25 µM] (active); in the assay on SK-MEL-5 melanoma it was -56.7% [8.25 µM] (active); in the assay with UACC-62 melanoma it was 7.2% [8.25 µM] (active). Further, the growth was -77.5% [8.25 µM] (active) with LOX IMVI melanoma and 54% [8.25 µM] in the assay with SK-MEL-28 melanoma.
With `CN(C)c1ccc(-c2cc(-c3ccc(Nc4nc(Nc5ccc(Cl)cc5)nc(Nc5ccc(Cl)cc5)n4)cc3)no2)cc1`, the growth in the assay on DU-145 prostate is 47.7%; in the assay on K-562 leukemia it was 24.8%; with MALME-3M melanoma, 54%; in the assay on MDA-MB-231 breast it was 35.6%; with RXF 393 renal it was -42.1% (active); with SF-268 CNS, 45%. Further, the growth was -16.8% (active) in the assay with SF-295 CNS; 46.1% with SF-539 CNS; 65.7% with UACC-257 melanoma; 61.6% in the assay on M14 melanoma; 39% in the assay with HCT-15 colon; 33.9% with HT29 colon. Also, the growth in the assay on SNB-75 CNS was 19.6%; with SNB-19 CNS it was 65.7%; with U251 CNS it was 27.4%; in the assay with PC-3 prostate, 6.65% (active); in the assay on SK-MEL-5 melanoma it was 34.5%; with UACC-62 melanoma it was 66.2%. For the same compound, the figures for the growth with LOX IMVI melanoma and in the assay with SK-MEL-28 melanoma were 29% and 31.3%, respectively.
For `COc1nc(N(C)O)nc(N(C)O)n1`, the growth in the assay on DU-145 prostate was 23.5%; in the assay with K-562 leukemia, 20.3%; in the assay on MALME-3M melanoma, 58.6%; with MDA-MB-231 breast, 49.1%; in the assay with RXF 393 renal it was 58.5%; in the assay with SF-268 CNS it was 30.9%. Also, the growth in the assay on SF-295 CNS was 60.6%; with SF-539 CNS, 20.1%; with UACC-257 melanoma, 39.6%; with M14 melanoma, 15%; in the assay with HCT-15 colon it was 23.9%; with HT29 colon, 46.3%. Moreover, the growth in the assay on SNB-75 CNS was 74.5%; in the assay on SNB-19 CNS, 31.8%; in the assay on U251 CNS, 27.2%; in the assay with PC-3 prostate, 42.9%; with SK-MEL-5 melanoma, 13.1%; in the assay on UACC-62 melanoma it was 11.5%. The values for the growth in the assay with LOX IMVI melanoma and in the assay on SK-MEL-28 melanoma were 14.8% and 53.2%, respectively.
Turning to `Cc1ccc(N2CCN(C(=S)c3cccs3)CC2)cc1`, the growth with DU-145 prostate is 108%; in the assay with K-562 leukemia, 89.1%; in the assay with MALME-3M melanoma it was 100%; in the assay on MDA-MB-231 breast, 97.1%; in the assay with RXF 393 renal it was 111%; in the assay on SF-268 CNS, 107%. Further, the growth in the assay with SF-295 CNS is 103%; in the assay with SF-539 CNS, 101%; in the assay on UACC-257 melanoma it was 101%; in the assay on M14 melanoma, 103%; with HCT-15 colon, 96.3%; in the assay with HT29 colon, 90.9%. Further, the growth was 94.3% in the assay on SNB-75 CNS; 100% in the assay on SNB-19 CNS; 96.3% in the assay with U251 CNS; 92.9% in the assay with PC-3 prostate; 95.2% in the assay on SK-MEL-5 melanoma; 90.1% in the assay with UACC-62 melanoma. The growth in the assay with LOX IMVI melanoma is 116%; in the assay on SK-MEL-28 melanoma it was 102%.
For the compound `CCCCCc1nc2c(c3c1CCCC3)CCCC2`, the growth is 114% in the assay on DU-145 prostate; 37.3% with K-562 leukemia; 102% in the assay on MALME-3M melanoma; 104% in the assay with MDA-MB-231 breast; 80% with RXF 393 renal; 105% with SF-268 CNS. Also, the growth in the assay with SF-295 CNS was 81.6%; in the assay on SF-539 CNS it was 93.2%; in the assay on UACC-257 melanoma, 82.5%; with M14 melanoma, 103%; with HCT-15 colon, 74.8%; in the assay with HT29 colon, 55.4%. Further, the growth in the assay on SNB-75 CNS was 82.1%; in the assay with SNB-19 CNS it was 72.8%; in the assay on U251 CNS, 83.7%; in the assay with PC-3 prostate it was 64.9%; with SK-MEL-5 melanoma, 83.8%; with UACC-62 melanoma, 82.2%. Also, the growth was 88.3% in the assay with LOX IMVI melanoma and 100% in the assay on SK-MEL-28 melanoma.
For `COC(=O)[C@]12CC[C@@H](C)[C@H](C)[C@@H]1C1=CC[C@@H]3[C@@]4(C)C(C=O)=C[C@@](C)(COS(C)(=O)=O)[C@@H]4C(=O)C[C@@]3(C)[C@]1(C)CC2`, the growth in the assay on DU-145 prostate is 41.2%; in the assay with K-562 leukemia, 21.3%; with MALME-3M melanoma it was 83.6%; in the assay with MDA-MB-231 breast, 37.2%; with RXF 393 renal, 73.8%; with SF-268 CNS, 40.2%. The growth in the assay with SF-295 CNS is 37.3%; in the assay with SF-539 CNS it was 65.7%; in the assay with UACC-257 melanoma, 52.6%; with M14 melanoma, 36.8%; in the assay on HCT-15 colon, 21.4%; with HT29 colon, 26.9%. The growth is 38.7% with SNB-75 CNS; 41.7% with SNB-19 CNS; 26% in the assay on U251 CNS; 12% in the assay on PC-3 prostate; 63.8% in the assay on SK-MEL-5 melanoma; 38.6% in the assay with UACC-62 melanoma. The figures for the growth in the assay on LOX IMVI melanoma and in the assay with SK-MEL-28 melanoma were 35.7% and 74.2%, respectively.
